Bioassay records: PubChem BioAssay, several laboratories
Shown are actives, neighbours in structure and some others; about 5.4% of the full set was active somewhere.
HSF1 activator – increases HSF-1 driven luciferase reporter signal; actives 1.7% (n = 300,000); NIH3T3-HGL HSF-1 luciferase reporter, MG132, 8 h; 100% = twice DMSO control signal; activation, % at 9 µM;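 active = mean replicate activation of at least 50% with a set share of replicates each reaching 50%; inconclusive = only one of those two conditions met; inactive = mean below 50% and too few replicates reaching it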;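 note: 0% = median of the neutral control wells and 100% = twice that signal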
GAA850 FXN act – activators of GAA850 frataxin (FXN) promoter. HEK293 lucGAA850 FXN promoter luciferase reporter, 24 h; percent of 10 µM SAHA response. actives 0.56% (n = 360,000). AID 540364. activation, % at 6 µM;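 active = activation above the average of all compounds screened plus 3 SD, cutoff fixed separately per campaign, cut at about 7.5% in these data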;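 note: 0% = DMSO wells and 100% = 10 µM SAHA wells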
HSF1 inhib – HSF1 inhibition; NIH3T3-HGL HSE-luciferase, MG132-induced, luminescence 8 h; active compounds read low; activity change, negative = inhibition, % at 7.5 µM (by protocol); actives 0.77% (n = 300,000);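 active = more than half of replicate wells show activity change below -50%, luminescence cut by over half; inconclusive = some wells, but at most half, below -50%; inactive = no replicate well below -50%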;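 note: luciferase reports HSF-1 transcriptional activity via heat shock element; 0% = median of DMSO wells and -100% = zero luminescence signal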
AHR act – activators of human aryl hydrocarbon receptor. P35869. AHR-responsive luciferase reporter cells, luminescence. activation, % at 5 µM. actives 2.5% (n = 320,000); in the data active = activation above about 47%;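 note: 0% = vehicle wells and 100% = reference agonist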
NR0B1 inh – NR0B1 (DAX1) inhibition. P51843. actives 0.99% (n = 340,000). HEK293 Gal4-DAX1 luciferase reporter, luminescence. inhibition, % at 6.75 µM. AID 504766;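 active = inhibition above the mean over all tested compounds plus 3 SD, cut at about 4.2% in these data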;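 note: 0% = DAX1-transfected cells with DMSO and 100% = empty-vector control cells with DMSO; inhibition shows as a rise in luminescence from relieved DAX1 repression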
AHR act cf – confirmation of human aryl hydrocarbon receptor activators. shares compounds with AHR act. human cells, AHR-responsive luciferase reporter, luminescence. activation, % at 9 µM. actives 87% (n = 2,300); in the data active = activation above about 49%;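 note: HepG2 hepatoma cells carrying a DRE-driven firefly luciferase reporter; 0% = vehicle wells and 100% = reference agonist wells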
PXR act counter – counter-screen for AHR activators: human PXR activators | cell-based PXR reporter, luciferase luminescence | actives 88% (n = 2,300) | AID 434939 | shares compounds with AHR act | activation, % at 11.6 µM; in the data active = activation above about 11%;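 note: human hepatoma DPX-2 cells expressing full-length human PXR; 0% = DMSO and 100% = reference agonist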
Target sequence (O75469 whole entry, looked up): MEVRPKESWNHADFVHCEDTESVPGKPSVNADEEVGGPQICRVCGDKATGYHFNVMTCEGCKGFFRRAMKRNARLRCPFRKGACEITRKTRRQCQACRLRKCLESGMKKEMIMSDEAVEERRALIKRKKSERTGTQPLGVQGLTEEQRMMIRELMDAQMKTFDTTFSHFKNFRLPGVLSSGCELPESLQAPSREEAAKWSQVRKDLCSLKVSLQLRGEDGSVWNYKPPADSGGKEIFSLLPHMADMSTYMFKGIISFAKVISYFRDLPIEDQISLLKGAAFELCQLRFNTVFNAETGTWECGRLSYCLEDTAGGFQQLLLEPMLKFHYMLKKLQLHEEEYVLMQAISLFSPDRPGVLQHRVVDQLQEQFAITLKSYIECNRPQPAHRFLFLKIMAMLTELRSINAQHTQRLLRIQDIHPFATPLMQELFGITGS
The depositor's hits bear a star.

Screening CSc1ncc(C(=O)Nc2ccc(Cl)cc2)c(C)n1 returned HSF1 activator 0, GAA850 FXN act 1, HSF1 inhib 2, AHR act 94*, NR0B1 inh 0 and AHR act cf 100*.
CCCCNC(=O)CC1Nc2ccccc2NC1=O (stereo unspecified) was read as HSF1 activator 12, GAA850 FXN act 1, HSF1 inhib -1, AHR act 86*, NR0B1 inh 1, AHR act cf 52* and PXR act counter 58*.
Nc1nc(NCC2CCCO2)nc(Nc2cccc(Cl)c2)c1[N+](=O)[O-] (stereo unspecified) was read as HSF1 activator 18, GAA850 FXN act 3, HSF1 inhib 0, AHR act 99*, NR0B1 inh 0, AHR act cf 27 and PXR act counter 16*.
Screening O=C(Nc1ccccc1F)C1CCN(S(=O)(=O)c2cccnc2)CC1 returned HSF1 activator 6, GAA850 FXN act -1, HSF1 inhib -4, AHR act 1 and NR0B1 inh 1.
For O=C(N/N=C/c1cc(Br)cs1)c1c[nH]c2ccccc12 the results were HSF1 activator 49, GAA850 FXN act -2, HSF1 inhib 18, AHR act 91*, NR0B1 inh 3, AHR act cf 145* and PXR act counter 26*.
For COCC(=O)N1CCc2ccc(NC(=O)c3ccc(C(F)(F)F)cc3)cc2C1 the results were HSF1 activator 8, GAA850 FXN act -1, HSF1 inhib -1, AHR act 103*, NR0B1 inh -3 and AHR act cf 73*.
For C=CCOc1c(Br)cc(/C=N/NC(N)=O)cc1OC the results were HSF1 activator 2, GAA850 FXN act 3, HSF1 inhib -10, AHR act 89*, NR0B1 inh 2, AHR act cf 112* and PXR act counter 25*.
For O=c1c2ccccc2nc(-c2ccoc2)n1CCc1ccccc1 the results were HSF1 activator -13, GAA850 FXN act 1, HSF1 inhib -4, AHR act 125*, NR0B1 inh -1, AHR act cf 102* and PXR act counter 41*.
`Cc1ccc(C)c(NC(=O)C(c2ccccc2)N2CCOCC2)c1` (stereo unspecified) gave HSF1 activator -8, GAA850 FXN act 1, HSF1 inhib 8, AHR act 2 and NR0B1 inh 1.
Cc1nc(Cl)sc1C(=O)Nc1ccc(C(F)(F)F)cc1 was read as HSF1 activator 25, GAA850 FXN act 1, HSF1 inhib 9, AHR act 99*, NR0B1 inh 2 and AHR act cf 106*.
`Cc1ccc2c(c1)Oc1ccc([N+](=O)[O-])cc1C(=O)N2` gave HSF1 activator 14, GAA850 FXN act 3, HSF1 inhib -4, AHR act 88*, NR0B1 inh -1, AHR act cf 82* and PXR act counter 68*.
Screening COc1cc(/C=N/NC(=O)c2cccs2)ccc1O returned HSF1 activator 41, GAA850 FXN act 3, HSF1 inhib 9, AHR act 2 and NR0B1 inh -1.
`CC(=O)Nc1ccc2nc(NC(=O)c3ccco3)sc2c1` gave HSF1 activator inconclusive, GAA850 FXN act 4, HSF1 inhib 43, AHR act 119*, NR0B1 inh 2, AHR act cf 66* and PXR act counter 18*.
For CC1CCC/C(=C\Nc2ccc3c(c2)OCO3)C1=O (stereo unspecified) the results were HSF1 activator -2, GAA850 FXN act 1, HSF1 inhib -1, AHR act 5 and NR0B1 inh 2.
CCOC(=O)C(=Cc1ccc2c(c1)OCO2)c1ccccc1 was read as GAA850 FXN act 3 and NR0B1 inh 2.
`CCn1ncc(C(=O)Nc2ccc([N+](=O)[O-])cc2OC)c1C` gave HSF1 activator 1, GAA850 FXN act 0, HSF1 inhib -2, AHR act 40 and NR0B1 inh 0.
`Cc1cc2nn(-c3ccc(Cl)cc3)nc2cc1N` gave HSF1 activator 30, GAA850 FXN act 6, HSF1 inhib 13, AHR act 81*, NR0B1 inh 2, AHR act cf 192* and PXR act counter 24*.
CC(=C\c1ccccc1)/C=C1/SC(=S)N(CCCC(=O)O)C1=O was read as HSF1 activator 8, GAA850 FXN act -3, HSF1 inhib -8 and NR0B1 inh 0.
COC(=O)c1cc(-c2ccc(OC)cc2)n[nH]1 was read as HSF1 activator 20, GAA850 FXN act 3, HSF1 inhib 6, AHR act 2 and NR0B1 inh 2.
NC(=O)CC(NC(=O)Cc1cccc2ccccc12)c1ccc(NCCCN2CCCC2=O)c([N+](=O)[O-])c1 (stereo unspecified) was read as HSF1 activator -16, GAA850 FXN act 0, HSF1 inhib -3, AHR act 1 and NR0B1 inh 1.
Screening c1ccc(-n2nc3c(ccc4cnnc43)[nH]2)cc1 returned HSF1 activator 33, GAA850 FXN act 6, HSF1 inhib 38, AHR act 131*, NR0B1 inh 1, AHR act cf 149* and PXR act counter 26*.
For O=C(C[n+]1cc(Br)cc2ccccc21)c1ccccc1 the results were HSF1 activator 18, GAA850 FXN act 2, HSF1 inhib 7, AHR act 93*, NR0B1 inh 0, AHR act cf 96* and PXR act counter 103*.
For Cc1ccc(-n2cc(-c3ccc([N+](=O)[O-])cc3)[nH]c2=S)c(C)c1 the results were HSF1 activator inconclusive, GAA850 FXN act 3, HSF1 inhib 28, AHR act 2 and NR0B1 inh -1.
`CCOc1ccccc1CNC(=O)c1nn(CC)cc1[N+](=O)[O-]` gave HSF1 activator 9, GAA850 FXN act 1, HSF1 inhib -5, AHR act 5 and NR0B1 inh 0.
Screening COc1ccc(/C(N)=N/OC(=O)c2ccco2)cc1 returned HSF1 activator -10, GAA850 FXN act 1, HSF1 inhib -22, AHR act -6 and NR0B1 inh -1.
Screening Cc1ccsc1-c1cc2nc(NCCCN(C)C)n(C)c(=O)c2s1 returned GAA850 FXN act 4.
Screening O=C(CSc1cccc[n+]1[O-])Nc1cc2c(cc1Cl)C(=O)c1ccccc1C2=O returned HSF1 activator 42, GAA850 FXN act 4, HSF1 inhib 23, AHR act 121*, NR0B1 inh 1, AHR act cf 135* and PXR act counter 54*.
